The values below come from PubChem BioAssay AID463173 (ICCB-Longwood Screening Facility, Harvard Medical School, 2010).

Among all 52,000 compounds or so, about 4,300 (8.3%) were called active. The sample holds actives, similar compounds and a random draw of the others, so the mix is not that of the screen. Rule as the data show it: active = survival mostly below about 52% (no sharp cut-off); inactive = mostly above about 56%.

The subject of this experiment is DeltatarO mutant. Nature of the experiment: growth inhibition of S. aureus wild type versus tarO mutant, primary screen, teichoic acid synthesis inhibitors, RN4220, OD600 (AID 463173). The conditions noted are these: OD600, 18 h, active compounds read low, screened at 18.75 µg/mL (by protocol).
In the case of `COc1cc(NC(=O)CC2C(=O)N(c3ccc(Cl)cc3)C(=O)N2Cc2cccs2)cc(OC)c1` (stereo not given), the survival is 85% (inactive).
To `O=C1C2CCCC1C(c1ccc3c(c1)OCO3)NC2c1ccc2c(c1)OCO2` (stereo not given) belongs 58% (inactive); to `COc1ccccc1C(=O)Nc1ccc(OCc2cc(=O)n3cc(C)sc3n2)cc1`, 130% (inactive).
To `COC(=O)c1ccc(NC(=O)CCOc2ccccc2)cc1` belongs 69% (inactive); to `O=C(c1ccc2c(c1)N(Cc1ccccc1F)C(=O)c1ccccc1S2(=O)=O)N1CCC(Cc2ccccc2)CC1`, 71% (inactive).
To `COCCCN1C(=O)c2[nH]nc(-c3ccccc3O)c2C1c1ccc(OC)cc1` (stereo not given) belongs 53% (inactive); to `CCC1Oc2ccccc2N(CC(=O)NCCc2ccc(OC)c(OC)c2)C1=O` (stereo not given), 115% (inactive); to `CC1(C)CC(=O)C=C(NCC(O)c2ccccc2)C1` (stereo not given), 102% (inactive).
For `COc1ccc(CCNC(=O)CSc2nc3ccccc3nc2Cc2ccc(Cl)cc2)cc1OC`, the survival was 37% (active).
As for `O=C(NC1CSCC1=O)c1ccccc1` (stereo not given), the figure is 69% (inactive); as for `COC(=O)c1ccc(NS(=O)(=O)c2c(C)nc3sccn3c2=O)cc1`, 72% (active).
To `CCOC(=O)c1c(NC(=O)c2cc(CC)on2)sc(C)c1C` belongs 144% (inactive); to `O=c1ccc(-c2ccccc2)nn1Cc1ccc(F)cc1Cl`, 49% (inactive); to `Cc1oc2ccc(NS(=O)(=O)c3ccc(F)cc3)cc2c1C(=O)O`, 193% (inactive).
As for `COc1cc(/C=C(\C#N)c2nc3ccccc3[nH]2)ccc1OCc1ccc(F)cc1`, the survival is 70% (inactive).
As for `Cc1ccc(OCCSc2nnc(-c3cccs3)o2)cc1Cl`, the figure is 45% (active); as for `CC1CN(C(=O)CCC(=O)Nc2cc(F)ccc2F)c2ccccc2S1` (stereo not given), 51% (inactive); as for `CCOc1ccccc1N(CC)C(=O)c1cc2ccc3cccnc3c2[nH]1`, 102% (inactive).
To `COc1ccc2cc(C(=O)NCc3ccc4c(c3)CCN4C(=O)c3ccccc3)[nH]c2c1` belongs -1% (active).
As for `CCn1c(CN2CCCCC2)nc2cc(NC(=O)c3cc(OC)c(OC)c(OC)c3)ccc21`, the figure is 87% (inactive).
In the case of `O=S(=O)(c1ccccc1)n1nc(-c2ccc(Cl)cc2)nc1NCc1ccc(F)cc1`, the survival was 53% (inactive).
To `CCc1ccc(-n2c(=O)c3ccc(C(=O)NCCc4ccccc4)cc3n(CC(N)=O)c2=O)cc1` belongs 86% (inactive); to `O=C1CC(NC2CC2)C(=O)N1c1ccccc1` (stereo not given), 93% (inactive); to `CC(=O)Nc1ccc(S(=O)(=O)NCCc2csc3nc(-c4ccc(Cl)cc4)nn23)cc1`, 70% (inactive).
As for `Cc1ccc(-n2nc(C)c3c(C(=O)NCc4ccc(F)cc4)cc(C)nc32)cc1`, the figure is 83% (inactive).
